Measurements reported in PubChem BioAssay (NCATS).
Results filed as inconclusive are left out. Entries that show only a call come without a potency. The source made the active and inactive calls. Calls come from the whole dose curve; as a rule, active = well fitted inhibition curve with a large enough effect; inconclusive = small, poorly fitted or top-dose-only effect; inactive = no such curve, though single readings can be large or run the other way.

Test: BET inhibitor-based combinations targeting novel dependencies in MECOM-rearranged (r) AML: HNT-34 cell line (AID 2202234); note: nearly all actives have a fitted effect of over 35% in size
Settings: HNT-34 AML viability, CellTiter-Glo luminescence, 48 h; series mostly up to 46 µM
Text: Ecotropic viral insertion site 1 (EVI1) is located on chromosome 3q26.2 as part of the MECOM (MDS and EVI1 complex) locus. Under normal hematopoiesis, EVI1 is a regulator of hematopoietic stem cell maintenance and self-renewal and EVI1 levels decrease as the cells differentiate. In approximately 5-10% of de novo acute myeloid leukemia (AML) EVI1 is aberrantly expressed, including Chromosomal inv(3)(q21;q26.2) or t(3;3)(q21;q26.2) alterations (MECOM-r) that account for about 50% of AML with EVI1 overexpression 31. AMLs with high levels of EVI1 have a poor prognosis and an overall survival time averaging between 10-14 months. EVI1 overexpression confers resistance in leukemia cells, highlighting the need to develop new targeted therapies for EVI1 overexpressing AMLs. Here, we performed an unbiased chemical drug screening by evaluating the single agent activity of a collection of 2,480 oncology-focused, approved and investigational drugs (NCATS Mechanism Interrogation Plates, MIPE v5.0) against a panel of seven AML cell lines. These included four MECOM-r cell-lines (AML-191, AML-194, UCSD-AML1 and HNT-34) and three non-MECOM-r AMLs (MV4-11, OCI-AML3 and SET-2). Exploiting the mechanistic redundancy built in the library, we identified target-level sensitivities in MECOM-r AML cells and relative activity as compared to other AML subtypes.
A collection of 2480 mechanistically annotated dugs (MIPE v5.0) was used to screen four 3q26.2 rearranged AML cell lines and three non-3q26.2 rearranged AML cell lines. This library purposely exploits redundancy by including multiple inhibitors of key onco-targets, while simultaneously encompassing mechanistic diversity, targeting more than 800 distinct mechanisms of action. Briefly, cells were seeded in 5 uL of growth media using a Multidrop Combi dispenser into 1536 well white polystyrene tissue culture treated plates (Corning) at a density of 500cells/well. For each cell-line, for each of the 2480 drugs in MIPE v5.0 library, an 11-point dose curve was generated via a 1536 pin-tool. Plates were incubated for 48 hr at standard incubator conditions, covered by a stainless steel gasketed lid to prevent evaporation. Cell viability was determined by luminescence based, Cell Titer Glo assay (Promega). In detail, 3 uL of Cell Titer Glo were added to each well and plates were incubated at room temperature for 15 min with a stainless-steel lid in place. Luminescence readings were taken using a Viewlux (PerkinElmer) with a 2 s exposure time per plate. Compound dose-response curves were normalized to DMSO and empty well controls on each plate. Quantitative drug activity data from dose-response curves was determined utilizing area Under the Curve (AUC) and Z-transformed AUC (Z-AUC, a mean-centering transformation applied to each individual cell-line screened).
Potency is the fitted concentration of half-maximal effect.

SMILES | Potency
O=C(Oc1ccc([N+](=O)[O-])cc1)N1CCN(Cc2cccc(Oc3ccccc3)c2)CC1 | inactive
CC(=O)OC[C@H]1O[C@@H]([S-])[C@H](OC(C)=O)[C@@H](OC(C)=O)[C@@H]1OC(C)=O.CC[PH+](CC)CC.[Au] | 833 nM (active)
C[C@@H]1CC[C@@]2(OC1)O[C@H]1C[C@H]3[C@@H]4CC=C5C[C@@H](O[C@@H]6O[C@H](CO)[C@@H](O[C@@H]7O[C@@H](C)[C@H](O)[C@@H](O)[C@H]7O)[C@H](O)[C@H]6O[C@@H]6O[C@@H](C)[C@H](O)[C@@H](O)[C@H]6O)CC[C@]5(C)[C@H]4CC[C@]3(C)[C@H]1[C@@H]2C | 5250 nM (active)
CC(O)(CS(=O)(=O)c1ccc(F)cc1)C(=O)Nc1ccc(C#N)c(C(F)(F)F)c1 (stereo not given) | inactive
N=c1c2c(-c3ccccc3)c(-c3ccccc3)n(Cc3ccccc3)c2ncn1C1CCC(O)CC1 (stereo not given) | 2630 nM (active)
Cn1c(CCCCCCC(=O)NO)nc2cc(N(CCCl)CCCl)ccc21 | 2950 nM (active)
Cc1cccc(C)c1NC(=O)CN1CCCC1=O | inactive
O=C(O)CNC(=O)c1c(O)c2ccccc2n(Cc2ccccc2)c1=O | inactive
COC(=O)[C@]12CCC(C)(C)C[C@H]1[C@H]1C(=O)C=C3[C@@]4(C)C=C(C#N)C(=O)C(C)(C)[C@@H]4CC[C@@]3(C)[C@]1(C)CC2 | 1660 nM (active)
COc1cc(C(=O)N2CC[C@@H](O)[C@@H](N)C2)cc2nc(-c3cc4ccccc4n3CC3CC3)n(C)c12 | inactive
C/C(=C\c1csc(C)n1)[C@@H]1C[C@@H]2O[C@]2(C)CCC[C@H](C)[C@H](O)[C@@H](C)C(=O)C(C)(C)[C@@H](O)CC(=O)O1 | 8.3 nM (active)
O=S(=O)(CC1CS1)c1ccc(Oc2ccccc2)cc1 (stereo not given) | 20900 nM (active)
CC(C)(O)/C=C\C(=O)[C@](C)(O)[C@H]1[C@H](O)C[C@]2(C)[C@@H]3CC=C4[C@@H](C=C(O)C(=O)C4(C)C)[C@]3(C)C(=O)C[C@@]12C | 105 nM (active)
CC(NC(C)(C)C)C(=O)c1cccc(Cl)c1 (stereo not given) | inactive
CC(=O)Nc1ccc(OC[C@](C)(O)C(=O)Nc2ccc([N+](=O)[O-])c(C(F)(F)F)c2)cc1 | inactive
CN(C)CCN(C)CCc1ccc(Cl)c(Cl)c1 | inactive
O=P1(N(CCCl)CCCl)NCCCO1 (stereo not given) | inactive
O=C(O)c1nn(Cc2ccc(Cl)cc2Cl)c2ccccc12 | inactive
C[C@]12CC[C@H]3[C@@H](CCC4=CC(=O)CC[C@@]43C)[C@H]1CC[C@H]2OC(=O)CCC1CCCC1 | inactive
CN1C(=O)COc2c(C(=O)NC3CN4CCC3CC4)cc(Cl)cc21 (stereo not given) | inactive

SMILES | Potency
CCN1CCN(C(=O)Cc2ccc(Nc3ncc(F)c(Nc4ccc(C(=O)Nc5ccccc5Cl)cc4)n3)cc2)CC1 | 1480 nM (active)
CC[C@H]1/C=C\C=C/C[C@@H](C)[C@H](O)[C@@](C)(O)C(=O)[C@@H](C)[C@H](O)[C@@H](C)C(=O)[C@@H](C)[C@H](O)[C@@H](C)/C=C\C(=O)O[C@@H]2[C@H](C)[C@H](CC1)O[C@]1(CC[C@H](C)[C@H](C[C@@H](C)O)O1)[C@H]2C | 46.8 nM (active)
CCOC(=O)Nc1ccc(NCc2ccc(F)cc2)cc1N | inactive
CCN1C[C@]2(OC(=O)c3ccccc3NC(C)=O)CC[C@H](OC)[C@@]34[C@H]5CC6[C@@H](OC)C[C@](O)(C(C[C@@H]23)[C@@H]14)[C@@]5(O)[C@@H]6OC | inactive
C=C(C)[C@H]1Cc2c(ccc3c2O[C@@H]2COc4cc(OC)c(OC)cc4[C@@H]2C3=O)O1 | 833 nM (active)
CC(C)c1cccc(C(C)C)c1O | inactive
N[C@@H](Cc1ccc(N(CCCl)CCCl)cc1)C(=O)O | 3720 nM (active)
O=c1cccc2n1CC1CNC[C@H]2C1 | inactive
O=C(NCC1CCOCC1)c1cnc(Nc2ccc(Cl)cc2Cl)nc1C(F)(F)F | inactive
CCCN1CCO[C@@H]2c3cc(O)ccc3OC[C@H]21 | inactive
COc1ccc(C(=O)c2c(C)n(CCN3CCOCC3)c3ccccc23)cc1 | 2350 nM (active)
CN(C)NC(=O)CCC(=O)O | inactive
CC1(N2CCC(n3c([C@@H]4CCCNC4)nc4ccccc43)CC2)CCCCCCC1 | 20900 nM (active)
NC(=O)[C@@H](CC1CC1)[C@@H](CCC(F)(F)F)C(=O)N[C@H]1N=C(c2ccccc2)c2cccc(F)c2NC1=O | inactive
CN(C)[C@@H]1C(=O)C(C(N)=O)=C(O)[C@@]2(O)C(=O)C3=C(O)c4c(O)cccc4[C@@](C)(O)[C@H]3[C@H](O)[C@@H]12 | inactive
CC(=O)N1N=C(c2ccc(N)cc2)c2cc3c(cc2C[C@H]1C)OCO3 | inactive
CC1(C)CC(O)CC(C)(C)N1O | inactive
CN1C(=O)[C@@H](NC(=O)[C@H](CCC(F)(F)F)[C@H](CCC(F)(F)F)C(N)=O)N=C(c2ccccc2)c2ccccc21 | inactive
COC(=O)[C@@]12OC[C@]34[C@H]([C@@H](O)[C@@H]1O)[C@@]1(C)CC(=O)C(O)=C(C)[C@@H]1C[C@H]3OC(=O)[C@H](OC(=O)/C=C(\C)C(C)C)[C@@H]24 | 4.2 nM (active)
CO/C1=C/C(C)=C\[C@@H](C)[C@@H](O)[C@@H](C)C/C(C)=C\C=C/[C@H](OC)[C@@H]([C@@H](C)[C@@H](O)[C@H](C)[C@@]2(O)C[C@@H](O)[C@H](C)[C@@H](C(C)C)O2)OC1=O | 87.9 nM (active)
